# Compound activity deposited in PubChem by several laboratories.
# Beta cell apopt: blocks beta cell apoptosis; INS-1E cytokine-induced death, ATP luminescence, 48 h; percent of positive-control rescue, neutral wells zero; protection from apoptosis, % (no concentration beside the values); 300,000 tested, 0.8% active; AID 435005;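 active means Every replicate reaches about 75%, or at least half do and their mean reaches it too, limit read from the data; inconclusive means At least half of replicates reach the limit but their mean does not; inactive means Under half of replicates reach the limit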;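 further: higher means more ATP so stronger rescue from cytokine killing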
# MPTP inh: blocks calcium-induced mitochondrial swelling. AID 602449. 360,000 tested, 1.4% active. isolated mouse mitochondria, Ca2+ swelling absorbance, 30 min. inhibition, % at 10 µM;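 active means inhibition of 50% or more, scaled per plate between neutral and stimulator controls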
# CSC inhib: cancer stem cell inhibition; cancer stem cell-like cells viability, luminescence; inhibition, % at 7.5 µM; 300,000 tested, 1.1% active; AID 2717; in the data active means inhibition above about 75%; inconclusive means no clear call, values can overlap the other calls; tested in HMLE shEcad cells
# SKKanGAS inh: inhibitors of SKKanGAS S. pyogenes growth in kanamycin (SK-promoter or general growth effect). BacTiter-Glo, 6 h. inhibition, % at 7.5 µM. 300,000 tested, 1.3% active;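 active means mean replicate score, as percent of positive control median, at least 50; inconclusive means mean below 50 but one replicate at or above 50; inactive means mean and every replicate below 50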;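 further: strain carries kanamycin resistance gene driven by streptokinase promoter and grows in 40 µg/ml kanamycin; loss of luminescence reflects streptokinase promoter inhibition or plain growth inhibition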
# Calb FLC: C. albicans growth modulation with fluconazole; C. albicans CaCi-2 (fluconazole-resistant clinical isolate) + fluconazole, Alamar Blue growth, 48 h; growth inhibition, % (test concentration not listed); 300,000 tested, 0.57% active;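 active means growth inhibition above about 58% in most replicates, limit read from the data, passing the limit was not always enough; inconclusive means exactly half the replicates above a set limit; inactive means most replicates below a set limit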;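 further: all wells also contain fluconazole at 8 µg/ml as a sub-toxic cotreatment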
# Mdm2-MdmX inh: human Mdm2/MdmX binding inhibition; O15151+Q00987; SaOS-2 split-luciferase Mdm2/MdmX complementation, luminescence; inhibition, % at 8 µM; 330,000 tested, 3% active; AID 485346;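 active means inhibition of at least 50% at 8 µM in the primary screen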
# MPTP counter: mitochondrial membrane potential, counter-screen; shares compounds with MPTP inh; isolated mitochondria, Rhodamine 123 fluorescence; inhibition, % at 10 µM; 5,000 tested, 78% active; AID 624504; in the data active means inhibition above about 22%
# MPTP abs DR: MPTP inhibition, dose response swelling confirmation; 780 tested, 58% active; isolated mitochondria swelling, absorbance; IC50, µM; shares compounds with MPTP inh; in the data active means IC50 below about 20 µM
# MPTP counter DR: active in counter-screen for permeability transition pore inhibitors; isolated mitochondria counterscreen, fluorescence read-out; IC50, µM; 780 tested, 49% active; AID 651564; shares compounds with MPTP inh; in the data active means IC50 below about 80 µM
# A number is an active result; n = inactive; u = inconclusive; x = no result shown. In the library only some 5.4% were active in any assay of this set; here they are far more common.
SMILES,Beta cell apopt,MPTP inh,CSC inhib,SKKanGAS inh,Calb FLC,Mdm2-MdmX inh,MPTP counter,others
CN(C)C(=O)CCc1ccc2c3c([nH]c2c1)[C@]1(CCC2CCCC2)[C@@H](C(=O)N2CCOCC2)C[C@H](CC(=O)NCCN2CCOCC2)C(=O)N1CC3,x,n,x,x,x,n,x,
O=C(O)c1cccc(S(=O)(=O)N2CCCC(c3nc4c(nnn4Cc4ccc(F)cc4)c(=O)[nH]3)C2)c1 (configuration not stated),n,n,n,n,n,n,x,
S=C(NCC1COc2ccccc2O1)Nc1ccccc1 (configuration not stated),n,n,n,n,n,n,x,
c1ccc2sc(NC3=NCN(C4CCCCCC4)CN3)nc2c1,n,95,n,n,n,n,n,
CSCCC(=O)N1CCCC(N2CCN(c3cccc(C(F)(F)F)c3)CC2)C1 (configuration not stated),n,n,n,n,n,n,x,
CCOc1ccc(CSCCNC(=S)Nc2ccc(OC)cc2)cc1,n,n,n,n,n,n,x,
O=C(Nc1ccccc1)Nc1ccc2ccccc2c1,n,87,n,n,n,n,83,
COc1ccccc1CNc1nc(NCc2ccccc2F)c2sccc2n1,x,101.2,x,x,x,x,103.9,
CC(=O)c1ccc(NC(=O)C(Cc2ccccc2)NC(=O)c2ccco2)cc1 (configuration not stated),n,n,n,n,n,n,x,
O=C(Nc1ccccc1N1CCOCC1)c1ccccc1NS(=O)(=O)c1ccc(F)c(F)c1,n,62.1,n,n,n,n,97.9,
CCCC(C(=O)NCc1ccccc1)N(C(=O)Cn1nnc(-c2cccs2)n1)c1ccc2c(c1)OCCO2 (configuration not stated),n,n,n,x,x,n,x,
COc1ccc(CNC(=O)Nc2ccc([N+](=O)[O-])cc2)cc1,n,99,n,n,n,n,82,
N#C/C(=C\c1ccc(O)c([N+](=O)[O-])c1)c1nc2ccccc2s1,x,91,x,n,u,x,64,
CC(C)CCNC(=O)c1onc(CSc2ccc(F)cc2)c1C(=O)NCCC(C)C,n,n,n,n,n,n,x,
Cc1ccc(OCCNS(=O)(=O)c2ccc(N3CCCC3=O)cc2)cc1,x,84,n,x,n,n,70,
CC[C@H](C)Cc1cn([C@@H](CCCN=C(N)N)C(=O)NCCCCCCCCCCC(=O)N2CCNCC2)nn1,n,86,n,n,n,n,n,MPTP abs DR=11;MPTP counter DR=76
O=C(CSc1ncnc2nc[nH]c12)c1ccccc1,n,n,n,n,n,n,x,
CCOc1ccc(C(=S)N2CCOCC2)cc1OCC,n,n,n,n,n,n,x,
Cc1cc(-c2nc(C)c(-c3nnc(SCC(=O)Nc4cc(Cl)cc(Cl)c4)n3C)s2)no1,n,n,n,n,n,n,x,
N#CCCn1nc(-c2ccc([N+](=O)[O-])cc2)cc1Nc1ccccc1NC(=O)C(F)(F)F,n,93,n,n,n,n,91,
CC(C)N=C(N)N=C(N)Nc1ccc(Cl)cc1,x,n,x,x,x,n,x,
C[C@@H]1CN([C@@H](C)CO)C(=O)CCCn2cc(nn2)CO[C@H]1CN(C)C(=O)OCc1ccccc1,x,n,x,x,x,x,x,
CN(C)S(=O)(=O)c1cccc(-c2nn(-c3ccccc3)cc2/C=C2\SC(=S)NC2=O)c1,n,97.4,94.1,x,x,x,45.3,
O=C(COC(=O)c1cc(F)cc(F)c1)Nc1cccnc1Cl,n,n,n,n,n,n,x,
CCC(CO)NCc1ccc(OCC(=O)Nc2cccc(C(F)(F)F)c2)c(OC)c1 (configuration not stated),n,58,n,n,n,n,n,MPTP abs DR=17;MPTP counter DR=n
SMILES,Beta cell apopt,MPTP inh,CSC inhib,SKKanGAS inh,Calb FLC,Mdm2-MdmX inh,MPTP counter,others
CCc1nc2ccc(C(=O)N(CC)CCN(C)C)cn2c1N(C)Cc1ccc(OC)cc1,x,n,x,x,x,x,x,
Cc1c(Cl)cccc1NC(=O)CSc1nc(=O)n(CCCN2CCOCC2)c2c1CCC2,n,n,n,n,n,n,x,
Cc1cc(Cl)n2c(nc3cc(F)c(F)cc32)c1C#N,x,95,x,n,n,x,91,
O=C(Nc1ccccc1O)C(c1ccccc1)c1ccccc1,94,83,n,n,n,n,83,
CS(=O)(=O)N(Cc1ccccc1)c1ccc(C(=O)Nc2ccc3c(c2)OCO3)cc1,n,n,n,n,n,n,x,
Cc1cc(F)ccc1S(=O)(=O)Nc1ccccc1C(=O)Nc1ccccc1N1CCOCC1,n,78.3,n,n,n,n,89.3,
